Values joined by “and” are separate entries in the source; they are usually repeats but may differ in a detail not shown here. Equal entries are not always repeated. Records with an inconclusive call do not appear. More than one record can exist for a structure, and the calls need not agree. Active and inactive are the calls of the source. The calls were made as follows: active = hit-call score of the fitted dose curve at least 0.9, where 1 is the maximum; inconclusive = response in the unintended direction; inactive = score below 0.9.
What was measured:
[1] = target: Estrogen receptor (Homo sapiens) (UniProt P03372); assay: OT_ERa_GFPERaERE_0120: Odyssey Thera (OT) 2-hour HeLa Transcription Induction Assay for Estrogen Receptor (AID 2283382)
In short: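 HeLa cells were dosed for 2 h, then GFP reporter induction was quantified by fluorescence microscopy with high-content image analysis. Gain of signal fitted against DMSO baseline.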

[2] = target: Estrogen receptor beta (Homo sapiens) (UniProt Q92731); assay: OT_ER_ERbERb_1440: Odyssey Thera (OT) 24-hour HEK293T Protein-Complementation Assay for Estrogen Receptor-beta/-beta Homodimer (AID 2283380);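 also: scored as signal increase over DMSO baseline for both agonists and antagonists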
In short: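 HEK293T cells stably expressing ER beta LBD (aa 310-547) homodimer fragment-complementation reporter, dosed 24 h. Cells formaldehyde-fixed, Draq5-stained; gain in nuclear (agonist) or nuclear plus cytoplasmic (antagonist) fluorescence versus DMSO read by laser scanning cytometry.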

[3] = target: Retinoic acid receptor RXR-alpha (Homo sapiens) (UniProt P19793); assay: OT_NURR1_NURR1RXRa_0480: Odyssey Thera (OT) 8-hour HEK293T Protein Complementation Assay for Nurr1/retinoid X receptor (RXR) (AID 2283385)
In short: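 HEK293T cells expressing Nurr1 and RXRα fused to reporter fragments (protein-fragment complementation); fluorescence measured 8 h after dosing. Gain of signal fitted relative to DMSO.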

[4] = target: Retinoic acid receptor RXR-alpha (Homo sapiens) (UniProt P19793); assay: OT_NURR1_NURR1RXRa_1440: Odyssey Thera (OT) 24-hour HEK293T Protein Complementation Assay for Nurr1/retinoid X receptor (RXR) (AID 2283386)
In short: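 HEK293T protein-fragment complementation of Nurr1 and RXRα fused to reporter fragments; compounds 24 h. Fluorescence gain from reconstituted reporter fitted versus DMSO.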

[5] = target: Agonist Androgen Response Element (ARE), AR (gene 367) (UniProt P10275); assay: OT_AR_ARELUC_AG_1440: Odyssey Thera (OT) 24-hour CHO-K1 Luciferase Assay for Agonist Androgen Response Element (ARE) (AID 2283379)
In short: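 CHO-K1 cells carrying an ARE-driven luciferase reporter were exposed to compounds for 24 h. Luminescence was then read after adding a D-luciferin/ATP mix, and activity was scored as a gain in signal over DMSO vehicle.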

[6] = target: Bile acid receptor (Homo sapiens) (UniProt Q96RI1); assay: OT_FXR_FXRSRC1_0480: Odyssey Thera (OT) 8-hour HEK293T Protein-Complementation Assay for Farnesoid X receptor/SRC-1 Co-activator (AID 2283383)
In short: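 HEK293T protein-fragment complementation assay: FXR and SRC-1 coactivator are fused to reporter fragments, and their interaction restores a fluorescent reporter. Readout was taken 8 h after dosing, with gain of signal fit relative to DMSO.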

Chain of Bile acid receptor (Homo sapiens) (Q96RI1 whole entry, looked up, the tested form may be a part): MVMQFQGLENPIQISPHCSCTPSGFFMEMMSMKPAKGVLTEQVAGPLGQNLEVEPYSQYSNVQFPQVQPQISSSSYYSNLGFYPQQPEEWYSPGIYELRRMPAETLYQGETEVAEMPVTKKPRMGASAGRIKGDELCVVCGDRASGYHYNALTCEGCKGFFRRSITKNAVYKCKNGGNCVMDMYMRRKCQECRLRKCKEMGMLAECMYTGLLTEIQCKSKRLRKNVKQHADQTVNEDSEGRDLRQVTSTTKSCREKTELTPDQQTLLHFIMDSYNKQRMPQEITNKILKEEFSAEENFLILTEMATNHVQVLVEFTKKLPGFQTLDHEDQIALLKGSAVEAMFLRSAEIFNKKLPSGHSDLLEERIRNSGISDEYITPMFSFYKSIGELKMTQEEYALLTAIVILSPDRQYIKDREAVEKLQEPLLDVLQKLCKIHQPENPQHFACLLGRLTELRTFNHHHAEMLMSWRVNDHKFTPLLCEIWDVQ
Chain of Estrogen receptor (Homo sapiens) (P03372 whole entry, looked up): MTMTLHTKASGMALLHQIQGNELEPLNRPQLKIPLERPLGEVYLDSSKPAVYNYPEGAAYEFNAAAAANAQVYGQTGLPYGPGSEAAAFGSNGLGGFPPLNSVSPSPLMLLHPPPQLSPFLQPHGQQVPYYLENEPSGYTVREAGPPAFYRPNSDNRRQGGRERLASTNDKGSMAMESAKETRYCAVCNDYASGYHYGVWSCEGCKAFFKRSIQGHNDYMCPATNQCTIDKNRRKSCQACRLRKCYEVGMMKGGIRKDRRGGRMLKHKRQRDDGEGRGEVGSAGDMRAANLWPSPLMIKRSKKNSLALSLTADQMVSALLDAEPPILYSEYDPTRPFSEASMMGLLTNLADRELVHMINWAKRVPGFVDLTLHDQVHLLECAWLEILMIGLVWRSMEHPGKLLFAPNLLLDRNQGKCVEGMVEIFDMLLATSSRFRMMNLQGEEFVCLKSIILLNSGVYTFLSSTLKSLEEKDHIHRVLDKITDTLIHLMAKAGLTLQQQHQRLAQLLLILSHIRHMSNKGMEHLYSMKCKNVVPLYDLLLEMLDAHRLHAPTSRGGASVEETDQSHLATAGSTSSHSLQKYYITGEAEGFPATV
Chain of Estrogen receptor beta (Homo sapiens) (Q92731 whole entry, looked up, the tested form may be a part): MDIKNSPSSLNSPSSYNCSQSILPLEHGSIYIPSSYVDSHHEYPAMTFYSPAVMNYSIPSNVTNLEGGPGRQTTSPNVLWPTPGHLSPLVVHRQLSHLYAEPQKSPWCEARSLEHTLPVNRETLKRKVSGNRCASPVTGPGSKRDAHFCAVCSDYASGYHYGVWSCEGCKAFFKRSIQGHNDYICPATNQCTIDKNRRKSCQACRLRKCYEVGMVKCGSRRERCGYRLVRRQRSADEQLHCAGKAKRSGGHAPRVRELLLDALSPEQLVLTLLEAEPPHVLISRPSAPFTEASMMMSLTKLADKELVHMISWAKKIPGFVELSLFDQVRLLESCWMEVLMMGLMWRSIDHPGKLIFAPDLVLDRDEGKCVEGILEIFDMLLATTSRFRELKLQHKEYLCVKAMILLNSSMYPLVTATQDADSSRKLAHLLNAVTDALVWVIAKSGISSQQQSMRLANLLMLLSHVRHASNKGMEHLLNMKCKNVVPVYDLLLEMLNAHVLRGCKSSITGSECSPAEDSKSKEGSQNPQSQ
Chain of Retinoic acid receptor RXR-alpha (Homo sapiens) (P19793 whole entry, looked up, the tested form may be a part): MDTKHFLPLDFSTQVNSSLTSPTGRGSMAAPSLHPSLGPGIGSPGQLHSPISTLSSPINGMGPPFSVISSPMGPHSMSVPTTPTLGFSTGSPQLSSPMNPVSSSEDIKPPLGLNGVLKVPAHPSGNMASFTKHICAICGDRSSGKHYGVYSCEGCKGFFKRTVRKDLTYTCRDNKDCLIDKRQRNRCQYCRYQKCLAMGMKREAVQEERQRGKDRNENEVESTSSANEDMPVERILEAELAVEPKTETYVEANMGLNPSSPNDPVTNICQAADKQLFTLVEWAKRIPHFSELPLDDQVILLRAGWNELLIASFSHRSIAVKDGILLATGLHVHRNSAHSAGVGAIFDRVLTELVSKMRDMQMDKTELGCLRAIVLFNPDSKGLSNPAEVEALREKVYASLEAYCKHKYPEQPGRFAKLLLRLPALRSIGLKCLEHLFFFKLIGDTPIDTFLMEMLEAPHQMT
Chain of Agonist Androgen Response Element (ARE), AR (gene 367) (P10275 whole entry, looked up): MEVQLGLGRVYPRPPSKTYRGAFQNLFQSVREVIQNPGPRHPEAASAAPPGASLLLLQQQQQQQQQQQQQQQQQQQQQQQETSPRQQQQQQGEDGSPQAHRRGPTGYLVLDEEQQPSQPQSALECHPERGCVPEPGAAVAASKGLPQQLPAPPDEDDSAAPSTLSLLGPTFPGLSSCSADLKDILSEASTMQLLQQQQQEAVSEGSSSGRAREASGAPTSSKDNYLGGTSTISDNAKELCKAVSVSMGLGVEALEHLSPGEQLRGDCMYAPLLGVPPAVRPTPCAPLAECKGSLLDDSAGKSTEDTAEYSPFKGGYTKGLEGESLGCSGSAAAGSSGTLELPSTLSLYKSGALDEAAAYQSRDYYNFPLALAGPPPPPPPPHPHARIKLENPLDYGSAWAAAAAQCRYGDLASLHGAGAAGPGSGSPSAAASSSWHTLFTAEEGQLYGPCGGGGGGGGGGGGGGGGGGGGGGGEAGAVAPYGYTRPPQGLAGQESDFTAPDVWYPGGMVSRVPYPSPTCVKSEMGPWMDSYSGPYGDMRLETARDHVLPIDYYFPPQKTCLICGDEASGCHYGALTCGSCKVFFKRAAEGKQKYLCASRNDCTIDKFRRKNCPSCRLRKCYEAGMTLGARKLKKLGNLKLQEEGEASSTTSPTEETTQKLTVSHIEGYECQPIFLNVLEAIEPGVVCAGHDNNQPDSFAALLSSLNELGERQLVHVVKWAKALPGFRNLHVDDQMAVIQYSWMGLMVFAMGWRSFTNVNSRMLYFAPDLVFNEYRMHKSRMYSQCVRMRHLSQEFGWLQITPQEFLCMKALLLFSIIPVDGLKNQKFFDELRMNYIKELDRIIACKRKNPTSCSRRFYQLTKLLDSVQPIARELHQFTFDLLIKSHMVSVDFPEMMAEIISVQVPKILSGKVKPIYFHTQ

SMILES: OCCCBr
- outcome [1]: inactive

SMILES: c1ccc2c(c1)oc1ccccc12
- outcome [2]: inactive
- outcome [3]: inactive
- outcome [4]: inactive

SMILES: CCOc1cccc(C2(N3CCN(c4ccccc4)CC3)CCC(C)CC2)c1 (centres undefined)
- outcome [1]: inactive
- outcome [3]: inactive
- outcome [4]: inactive

SMILES: Brc1ccc(Oc2ccccc2)cc1
- outcome [1]: inactive
- outcome [3]: inactive
- outcome [4]: inactive

SMILES: Cn1cc(-c2ccccc2)c(=O)c(-c2cccc(C(F)(F)F)c2)c1
- outcome [1]: inactive
- outcome [3]: inactive

SMILES: CNC(=O)Oc1cccc2c1OC(C)(C)C2
- outcome [5]: inactive
- outcome [1]: inactive
- outcome [3]: inactive
- outcome [4]: inactive

SMILES: OCCOCCO
- outcome [1]: inactive
- outcome [3]: inactive
- outcome [4]: inactive

SMILES: COC(=O)Nc1nc2ccccc2[nH]1
- outcome [5]: inactive
- outcome [2]: inactive
- outcome [3]: inactive
- outcome [4]: inactive

SMILES: CC(C)N(Cc1ccccc1)C(=O)C(C)(C)C
- outcome [5]: inactive
- AC50 [2]: 41.5 µM (active)
- outcome [6]: inactive
- outcome [3]: inactive

SMILES: C[N+](C)(C)CC1CO1 (centres undefined)
- AC50 [5]: 26.1 µM (active)
- outcome [1]: inactive
- outcome [3]: inactive
- outcome [4]: inactive

SMILES: O=C1CCCO1
- outcome [5]: inactive
- outcome [3]: inactive

SMILES: CCNS(=O)(=O)C(F)(F)C(F)(F)C(F)(F)C(F)(F)C(F)(F)C(F)(F)C(F)(F)C(F)(F)F
- outcome [5]: inactive
- outcome [6]: inactive
- outcome [3]: inactive
- outcome [4]: inactive

SMILES: Clc1ccc(C(c2ccc(Cl)cc2)C(Cl)(Cl)Cl)cc1
- AC50 [2]: 29.1 µM (active)
- AC50 [6]: 11.2 µM (active)
- AC50 [3]: 70.1 µM (active)
- outcome [4]: inactive

SMILES: c1ccc2c(c1)-c1cccc3cccc-2c13
- AC50 [2]: 50 µM (active)
- outcome [3]: inactive
- outcome [4]: inactive

SMILES: CC(C)COC(=O)c1ccccc1C(=O)OCC(C)C
- AC50 [1]: 13 µM (active)
- AC50 [6]: 17.7 µM (active)
- outcome [3]: inactive
- outcome [4]: inactive

SMILES: CC(O)CCO (centres undefined)
- outcome [2]: inactive
- outcome [3]: inactive
- outcome [4]: inactive

SMILES: CC(C)(O)c1cnn2c(-c3ccc(F)c(-c4c(F)cccc4C#N)c3)cnc2n1
- outcome [5]: inactive
- AC50 [6]: 35.7 µM (active)
- AC50 [3]: 84.7 µM (active) and 91.1 µM (active)
- AC50 [4]: 86.8 µM (active) and 75.3 µM (active)

SMILES: N#CC(Br)Br
- outcome [2]: inactive
- outcome [1]: inactive

SMILES: ClC1=C(Cl)C2(Cl)C3C(Cl)C=CC3C1(Cl)C2(Cl)Cl (centres undefined)
- outcome [2]: inactive
- outcome [1]: inactive
- outcome [3]: inactive
- outcome [4]: inactive

SMILES: CCN(CC)CCO
- outcome [2]: inactive
- outcome [3]: inactive
- outcome [4]: inactive

SMILES: Cc1ccc([N+](=O)[O-])cc1
- outcome [1]: inactive
- outcome [4]: inactive

SMILES: [As]#[In]
- outcome [3]: inactive
- outcome [4]: inactive

SMILES: ClCCOCCCl
- outcome [6]: inactive
- outcome [3]: inactive
- outcome [4]: inactive

SMILES: CN(C)c1ccccc1
- outcome [6]: inactive
- outcome [4]: inactive

SMILES: Cc1ccc(N)cc1
- outcome [3]: inactive
- AC50 [4]: 50 µM (active)
- outcome [4]: inactive

SMILES: OCCCl
- outcome [6]: inactive
- outcome [3]: inactive
- outcome [4]: inactive

SMILES: Clc1ccccc1Cl
- outcome [6]: inactive
- outcome [4]: inactive

SMILES: CC(C)(C)OOC(C)(C)CCC(C)(C)OOC(C)(C)C
- outcome [3]: inactive
- outcome [4]: inactive

SMILES: O=Cc1ccco1
- outcome [3]: inactive
- outcome [4]: inactive

SMILES: Nc1ccc(Cc2ccc(N)cc2)cc1
- outcome [6]: inactive
- outcome [3]: inactive
- outcome [4]: inactive

SMILES: c1ccc(NNc2ccccc2)cc1
- outcome [6]: inactive
- outcome [3]: inactive
- AC50 [4]: 82.8 µM (active)
- outcome [4]: inactive

SMILES: CCCCC(CC)COC(=O)c1ccc(C(=O)OCC(CC)CCCC)c(C(=O)OCC(CC)CCCC)c1 (centres undefined)
- outcome [3]: inactive
- outcome [4]: inactive

SMILES: CN(C)c1ccc(C(=O)c2ccc(N(C)C)cc2)cc1
- AC50 [6]: 49 µM (active)
- AC50 [3]: 60.1 µM (active)
- outcome [3]: inactive
- outcome [4]: inactive

SMILES: c1ccc(C2CO2)cc1 (centres undefined)
- outcome [3]: inactive
- outcome [4]: inactive

SMILES: CCCSC(=O)N(CCC)CCC
- outcome [3]: inactive

SMILES: N#CC(Br)(Br)C(N)=O
- outcome [3]: inactive
- outcome [4]: inactive

SMILES: c1ccc(N=Nc2ccccc2)cc1
- outcome [3]: inactive
- outcome [4]: inactive

SMILES: C1=Cc2cccc3cccc1c23
- outcome [3]: inactive
- outcome [4]: inactive

SMILES: O=C(O)C1C2CCC(O2)C1C(=O)O (centres undefined)
- AC50 [3]: 74.3 µM (active)
- outcome [3]: inactive
- AC50 [4]: 32 µM (active)
- outcome [4]: inactive

SMILES: CS(=O)(=O)NC(=O)c1cc(Oc2ccc(C(F)(F)F)cc2Cl)ccc1[N+](=O)[O-]
- outcome [6]: inactive
- outcome [4]: inactive

SMILES: CN(C)C(=O)Nc1ccc(Cl)cc1
- outcome [6]: inactive
- outcome [3]: inactive
- outcome [4]: inactive

SMILES: Nc1ccc(Oc2ccc(N)cc2)cc1
- outcome [3]: inactive
- outcome [4]: inactive

SMILES: Cc1ccc(N=C=O)cc1N=C=O
- outcome [3]: inactive
- outcome [4]: inactive

SMILES: Oc1ccccc1Cl
- outcome [3]: inactive
- outcome [4]: inactive

SMILES: CCCCCCCCCCCCCN1CC(C)OC(C)C1 (centres undefined)
- outcome [1]: inactive
- AC50 [3]: 72.5 µM (active)
- AC50 [4]: 81.7 µM (active)
- outcome [4]: inactive

SMILES: Clc1ccc(Cl)c(Cl)c1
- outcome [3]: inactive
- outcome [4]: inactive

SMILES: CCN(CC)N=O
- outcome [6]: inactive
- outcome [3]: inactive
- outcome [4]: inactive

SMILES: O=P(OCCCl)(OCCCl)OCCCl
- outcome [6]: inactive
- outcome [3]: inactive
- outcome [4]: inactive
